The values that follow come from the supplement of paper PMC11732987, “Enantioselective OTUD7B fragment discovery through chemoproteomics screening and high-throughput optimisation” (Communications Chemistry, 2025).

Sequence of UniProt Q14694 (Q14694 whole entry): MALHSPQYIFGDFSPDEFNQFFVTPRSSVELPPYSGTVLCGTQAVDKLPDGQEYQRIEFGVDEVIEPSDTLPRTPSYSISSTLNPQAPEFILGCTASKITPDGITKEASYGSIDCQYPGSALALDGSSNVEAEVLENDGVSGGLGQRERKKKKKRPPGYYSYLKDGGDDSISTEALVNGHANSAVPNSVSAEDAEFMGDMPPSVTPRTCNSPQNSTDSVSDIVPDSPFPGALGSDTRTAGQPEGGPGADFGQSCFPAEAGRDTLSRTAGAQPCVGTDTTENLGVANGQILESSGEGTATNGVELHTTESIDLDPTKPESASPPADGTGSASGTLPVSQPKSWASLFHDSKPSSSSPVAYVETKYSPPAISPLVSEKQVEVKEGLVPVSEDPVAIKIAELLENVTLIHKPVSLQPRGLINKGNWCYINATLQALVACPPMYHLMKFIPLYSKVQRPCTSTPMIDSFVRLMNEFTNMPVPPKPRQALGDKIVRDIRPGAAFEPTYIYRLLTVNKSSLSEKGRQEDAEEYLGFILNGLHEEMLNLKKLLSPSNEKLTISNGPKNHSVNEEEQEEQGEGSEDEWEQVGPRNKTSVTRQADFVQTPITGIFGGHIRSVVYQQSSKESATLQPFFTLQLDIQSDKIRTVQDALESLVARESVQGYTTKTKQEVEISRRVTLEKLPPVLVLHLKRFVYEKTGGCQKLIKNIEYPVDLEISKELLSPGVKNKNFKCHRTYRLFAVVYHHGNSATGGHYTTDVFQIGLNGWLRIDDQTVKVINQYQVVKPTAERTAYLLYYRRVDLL
Sequence of UniProt Q4G0A6 (Q4G0A6 whole entry): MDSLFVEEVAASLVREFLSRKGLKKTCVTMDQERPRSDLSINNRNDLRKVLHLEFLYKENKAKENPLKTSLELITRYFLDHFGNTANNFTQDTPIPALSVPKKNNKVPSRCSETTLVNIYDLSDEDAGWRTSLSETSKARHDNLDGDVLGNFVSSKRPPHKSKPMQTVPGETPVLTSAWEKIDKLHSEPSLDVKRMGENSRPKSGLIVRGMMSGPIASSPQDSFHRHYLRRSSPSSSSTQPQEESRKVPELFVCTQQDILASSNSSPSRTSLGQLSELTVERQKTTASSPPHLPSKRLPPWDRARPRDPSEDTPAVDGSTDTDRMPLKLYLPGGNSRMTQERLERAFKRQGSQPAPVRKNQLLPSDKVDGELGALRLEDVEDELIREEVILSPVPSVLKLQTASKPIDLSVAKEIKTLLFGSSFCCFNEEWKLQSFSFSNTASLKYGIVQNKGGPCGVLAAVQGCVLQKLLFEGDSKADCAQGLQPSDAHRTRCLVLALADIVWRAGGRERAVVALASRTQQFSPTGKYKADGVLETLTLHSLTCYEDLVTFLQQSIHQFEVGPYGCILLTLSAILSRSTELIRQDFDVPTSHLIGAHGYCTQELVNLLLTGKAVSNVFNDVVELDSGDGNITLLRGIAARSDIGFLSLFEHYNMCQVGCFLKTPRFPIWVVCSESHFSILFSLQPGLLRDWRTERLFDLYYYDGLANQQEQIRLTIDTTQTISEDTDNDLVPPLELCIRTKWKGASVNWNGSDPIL
Sequence of UniProt O94966 (O94966 whole entry): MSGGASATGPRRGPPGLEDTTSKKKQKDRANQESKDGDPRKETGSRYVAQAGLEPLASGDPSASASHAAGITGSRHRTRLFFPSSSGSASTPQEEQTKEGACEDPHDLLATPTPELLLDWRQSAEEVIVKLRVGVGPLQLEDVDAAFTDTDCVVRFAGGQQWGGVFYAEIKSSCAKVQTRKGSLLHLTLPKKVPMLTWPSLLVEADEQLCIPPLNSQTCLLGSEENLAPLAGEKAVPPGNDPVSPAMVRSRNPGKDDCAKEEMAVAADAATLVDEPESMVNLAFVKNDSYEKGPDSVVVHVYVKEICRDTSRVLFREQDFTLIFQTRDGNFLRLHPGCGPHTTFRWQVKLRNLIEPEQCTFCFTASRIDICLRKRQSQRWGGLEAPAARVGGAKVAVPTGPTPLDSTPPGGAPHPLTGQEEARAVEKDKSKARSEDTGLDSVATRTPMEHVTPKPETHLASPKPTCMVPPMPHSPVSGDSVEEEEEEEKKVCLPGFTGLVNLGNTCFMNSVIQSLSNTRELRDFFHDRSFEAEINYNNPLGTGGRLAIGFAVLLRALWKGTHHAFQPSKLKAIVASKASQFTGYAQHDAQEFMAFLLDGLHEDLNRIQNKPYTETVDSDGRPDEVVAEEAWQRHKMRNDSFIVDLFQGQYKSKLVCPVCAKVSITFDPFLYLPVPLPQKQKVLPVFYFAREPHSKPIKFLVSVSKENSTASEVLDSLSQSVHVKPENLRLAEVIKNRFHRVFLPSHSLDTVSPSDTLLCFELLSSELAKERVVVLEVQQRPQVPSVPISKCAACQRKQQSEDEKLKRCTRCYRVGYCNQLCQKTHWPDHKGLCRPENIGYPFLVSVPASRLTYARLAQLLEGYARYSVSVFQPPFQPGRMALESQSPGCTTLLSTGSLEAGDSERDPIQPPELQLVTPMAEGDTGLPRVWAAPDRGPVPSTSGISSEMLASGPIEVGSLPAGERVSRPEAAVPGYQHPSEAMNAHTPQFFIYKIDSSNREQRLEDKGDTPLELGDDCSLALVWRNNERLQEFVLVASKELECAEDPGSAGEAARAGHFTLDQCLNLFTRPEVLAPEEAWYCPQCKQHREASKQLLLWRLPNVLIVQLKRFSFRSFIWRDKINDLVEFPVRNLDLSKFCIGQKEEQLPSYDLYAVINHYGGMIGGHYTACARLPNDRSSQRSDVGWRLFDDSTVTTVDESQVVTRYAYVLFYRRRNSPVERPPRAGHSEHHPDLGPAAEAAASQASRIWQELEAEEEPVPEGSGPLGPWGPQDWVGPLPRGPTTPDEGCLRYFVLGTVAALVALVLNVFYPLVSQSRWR
Sequence of UniProt P09936 (P09936 whole entry, looked up): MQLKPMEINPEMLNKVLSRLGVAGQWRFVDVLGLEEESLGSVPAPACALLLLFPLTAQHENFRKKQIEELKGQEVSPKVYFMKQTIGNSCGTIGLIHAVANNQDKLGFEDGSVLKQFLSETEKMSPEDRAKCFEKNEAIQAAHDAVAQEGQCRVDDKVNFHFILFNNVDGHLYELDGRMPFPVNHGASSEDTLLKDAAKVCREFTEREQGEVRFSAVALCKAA
Sequence of UniProt Q9NUU6 (Q9NUU6 whole entry): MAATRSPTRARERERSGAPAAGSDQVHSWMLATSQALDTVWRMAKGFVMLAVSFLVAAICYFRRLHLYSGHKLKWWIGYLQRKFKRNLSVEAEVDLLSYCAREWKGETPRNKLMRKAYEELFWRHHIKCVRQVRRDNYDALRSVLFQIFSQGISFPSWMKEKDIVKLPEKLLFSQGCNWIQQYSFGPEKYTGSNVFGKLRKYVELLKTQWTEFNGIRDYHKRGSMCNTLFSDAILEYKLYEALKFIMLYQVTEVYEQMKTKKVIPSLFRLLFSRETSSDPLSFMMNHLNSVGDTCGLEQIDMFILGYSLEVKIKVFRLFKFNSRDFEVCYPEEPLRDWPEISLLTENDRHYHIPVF
Sequence of UniProt Q9Y5T5 (Q9Y5T5 whole entry, looked up): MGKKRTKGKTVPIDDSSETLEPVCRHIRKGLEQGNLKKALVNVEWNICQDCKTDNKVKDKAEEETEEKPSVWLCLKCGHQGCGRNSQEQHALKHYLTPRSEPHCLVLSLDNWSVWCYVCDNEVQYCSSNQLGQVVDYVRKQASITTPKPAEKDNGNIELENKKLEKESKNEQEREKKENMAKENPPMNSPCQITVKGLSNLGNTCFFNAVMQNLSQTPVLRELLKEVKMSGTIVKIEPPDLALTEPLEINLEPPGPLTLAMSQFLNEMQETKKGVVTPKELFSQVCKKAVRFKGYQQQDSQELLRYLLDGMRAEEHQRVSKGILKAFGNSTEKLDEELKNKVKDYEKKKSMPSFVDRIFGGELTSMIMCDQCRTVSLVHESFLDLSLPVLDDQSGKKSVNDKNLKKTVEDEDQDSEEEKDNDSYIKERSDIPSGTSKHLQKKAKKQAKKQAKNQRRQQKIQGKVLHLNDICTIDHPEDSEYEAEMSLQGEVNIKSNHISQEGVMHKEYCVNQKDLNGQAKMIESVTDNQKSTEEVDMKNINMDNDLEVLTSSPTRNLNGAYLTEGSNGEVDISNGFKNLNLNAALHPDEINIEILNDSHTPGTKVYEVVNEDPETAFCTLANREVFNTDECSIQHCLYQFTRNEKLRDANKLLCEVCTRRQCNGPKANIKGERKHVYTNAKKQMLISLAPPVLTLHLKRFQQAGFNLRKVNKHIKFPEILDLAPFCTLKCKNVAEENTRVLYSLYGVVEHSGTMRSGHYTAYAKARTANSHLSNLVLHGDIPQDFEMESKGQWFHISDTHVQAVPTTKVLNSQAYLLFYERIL
Sequence of UniProt P15374 (P15374 whole entry): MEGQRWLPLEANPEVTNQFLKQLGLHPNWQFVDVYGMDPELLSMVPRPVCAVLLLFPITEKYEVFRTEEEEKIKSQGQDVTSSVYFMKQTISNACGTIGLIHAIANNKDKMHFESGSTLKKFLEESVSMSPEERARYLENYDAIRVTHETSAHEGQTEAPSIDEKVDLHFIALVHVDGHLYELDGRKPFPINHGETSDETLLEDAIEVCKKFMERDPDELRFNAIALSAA
Sequence of UniProt Q92905 (Q92905 whole entry, looked up): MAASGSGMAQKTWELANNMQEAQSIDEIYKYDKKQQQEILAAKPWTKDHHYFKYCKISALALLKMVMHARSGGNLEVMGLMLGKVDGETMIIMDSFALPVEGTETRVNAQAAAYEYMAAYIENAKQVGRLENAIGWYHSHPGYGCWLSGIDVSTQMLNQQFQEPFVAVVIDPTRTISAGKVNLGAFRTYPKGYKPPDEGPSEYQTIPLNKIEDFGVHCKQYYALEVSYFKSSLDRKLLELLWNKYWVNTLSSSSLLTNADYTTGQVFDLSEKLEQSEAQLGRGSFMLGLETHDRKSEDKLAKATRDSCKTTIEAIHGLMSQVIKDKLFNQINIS

Compound in one test: CN(Cc1cccc(OCc2ccccc2C)c1)C(=O)CCl
Kind of test: log2 ratio of Biotin-Ahx-Ub-VS probe labelling (compound/DMSO); higher = less target engagement, active = hit call of the paper (q ≤ 0.05, log2 ratio ≤ -1). The following applies: compound concentration: 50uM; treatment time: 3 h. As for the experimental part: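 Round 2 competitive ABPP in HEK293T lysate. Purified HTC-D2B compounds were tested at 50 and 200 µM for 3 h, followed by Biotin-Ahx-Ub-VS enrichment and diaPASEF LC-MS/MS. Values are the average log2 ratio (compound/DMSO) from an unpaired t-test (n=3 treated, n=26 DMSO).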
With UCHL1 (UniProt P09936), the “log2 ratio of Biotin-Ahx-Ub-VS probe labelling” value (“log2 ratio” below) is -0.437 (inactive).
On to MINDY4 (UniProt Q4G0A6), for which the “log2 ratio” value is 0.702 (inactive).
For the target USP28 (UniProt Q96RU2), the “log2 ratio” value is -0.572 (inactive).
With UniProt Q9P2H5, the “log2 ratio” value was -0.626 (inactive).
In the case of USP16 (UniProt Q9Y5T5), the “log2 ratio” value was -0.495 (inactive).
As to USP10 (UniProt Q14694), the “log2 ratio” value is -0.287 (inactive).
Consider FAM105A (UniProt Q9NUU6), for which the “log2 ratio” value was -0.255 (inactive).
Turning to USP19 (UniProt O94966), the “log2 ratio” value was -1 (active).
USP15 (UniProt Q9Y4E8): the “log2 ratio” value was -0.611 (inactive).
Still for that read-out and setting: with COPS5 (UniProt Q92905) the figure was -0.375 (inactive); with USP34 (UniProt Q70CQ2), 0.154 (inactive).
Consider YOD1 (UniProt Q5VVQ6), for which the “log2 ratio” value was -0.555 (inactive).
Turning to OTUD6B (UniProt Q8N6M0), the “log2 ratio” value was -0.59 (inactive).
As for UniProt P51784, the “log2 ratio” value was -0.394 (inactive).
With USP25 (UniProt Q9UHP3), the “log2 ratio” value was -1.05 (active).
Consider USP42 (UniProt Q9H9J4), for which the “log2 ratio” value was 0.101 (inactive).
USP9X (UniProt Q93008): the “log2 ratio” value is -0.553 (inactive).
With USP24 (UniProt Q9UPU5), the “log2 ratio” value is -0.993 (inactive).
On to UCHL3 (UniProt P15374), for which the “log2 ratio” value is -0.479 (inactive).
On the same count and under the same terms, with ATXN3 (UniProt P54252) the figure was -0.719 (inactive).

The same test, now with this note: compound concentration: 200uM; treatment time: 3 h.
For UCHL1 (UniProt P09936), the “log2 ratio” value was -0.268 (inactive).
With MINDY4 (UniProt Q4G0A6), the “log2 ratio” value was 0.585 (inactive).
The same measure, in the same setting: with USP28 (UniProt Q96RU2) the figure was -0.911 (inactive).
Take UniProt Q9P2H5: the “log2 ratio” value is -0.327 (inactive).
Turning to USP16 (UniProt Q9Y5T5), the “log2 ratio” value is -0.496 (inactive).
Regarding USP10 (UniProt Q14694), the “log2 ratio” value was -0.0982 (inactive).
As to FAM105A (UniProt Q9NUU6), the “log2 ratio” value was -0.114 (inactive).
USP19 (UniProt O94966): the “log2 ratio” value was -1.76 (active).
USP15 (UniProt Q9Y4E8): the “log2 ratio” value is -0.533 (inactive).
Still for that read-out and setting: with COPS5 (UniProt Q92905) the figure was -0.104 (inactive); with USP34 (UniProt Q70CQ2), -0.582 (inactive); with YOD1 (UniProt Q5VVQ6), -0.132 (inactive).
As to OTUD6B (UniProt Q8N6M0), the “log2 ratio” value was -0.817 (inactive).
For UniProt P51784, the “log2 ratio” value was -0.417 (inactive).
On to USP25 (UniProt Q9UHP3), for which the “log2 ratio” value is -0.67 (inactive).
Turning to USP42 (UniProt Q9H9J4), the “log2 ratio” value was 0.171 (inactive).
Still for that read-out and setting: with USP9X (UniProt Q93008) the figure was -1.59 (active).
The same measure, in the same setting: with USP24 (UniProt Q9UPU5) the figure was -2.02 (active); with UCHL3 (UniProt P15374), -0.262 (inactive).
Regarding ATXN3 (UniProt P54252), the “log2 ratio” value was -1.1 (active).
